# Compounds with a hit are over-represented: about 21% of the library has one in this group of screens.
# HCV inh – HCV inhibition. Huh7.5.1 HCVcc-Cre infection, luciferase reporter, 44 h. Potency, µM (doses to about 41.8 µM), without a hit: at the top dose activity change, negative = inhibition, usual class: inhibitors. AID 651820. hit rate 3.4% among 340,000; further: potency means the concentration at half of the fitted maximal effect; on the % scale 0 is the no-effect control and ±100 the full control effect
#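 HCVcc-Cre virus at an moi near 0.5 was added right after compound to cells cultured 4 h from seeding (1,000 cells/well). Luciferase activity was determined 44 h later, 15 min after substrate addition at RT.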
# Cycloheximide cs – affects cycloheximide protein synthesis inhibition readout, counter-screen; AID 2314; cell reporter, cycloheximide protein synthesis inhibition counterscreen; max response, %; hit rate 12% among 300,000; in the data active means max response mostly above about 13%, no sharp cut-off; inactive means mostly below about 14%; further: read at 38.3 µM for the half of the compounds with a filed dose; 0% is about no effect
# Shiga toxin inh – inhibitors of Shiga toxin in Vero cells | hit rate 9.2% among 290,000 | Vero cells, Shiga toxin protein synthesis inhibition reporter | AID 2315 | inhibition, % at 38.7 µM; in the data active means inhibition mostly above about 28%, no sharp cut-off; inactive means mostly below about 43%; further: 0% is about no effect
# Pf growth 48h – P. falciparum growth inhibition at 48 hours (one generation); P. falciparum luciferase growth in erythrocytes, 48 h; Potency, µM (highest dose often 28.7 µM), for inactives: at the highest dose activity change, negative = inhibition, usual class: inhibitors; hit rate 5.9% among 310,000; further: potency means the concentration at half of the fitted maximal effect; on the % scale 0 is the no-effect control and ±100 the full control effect
#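 Firefly luciferase activity from engineered P. falciparum reports growth; inhibitors lower the luminescent signal. Cultures contained 2% hematocrit erythrocytes at 0.1% final parasitemia.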
# Pf growth 96h – P. falciparum growth inhibition at 96 hour, primary screen for plastid delayed-death inhibitors. P. falciparum luciferase reporter growth, 96 h. Potency, µM (top dose mostly 28.7 µM), without a hit: at the top dose activity change, negative = inhibition, most hits filed as inhibitors. hit rate 6.9% among 320,000. AID 504834; further: potency means the concentration at half of the fitted maximal effect; on the % scale 0 is the no-effect control and ±100 the full control effect
#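 Compounds incubated with erythrocytes infected by luciferase-expressing P. falciparum (2% hematocrit, 0.05% parasitemia final) for 96 hours, 37 C in 5% CO2. Growth inhibition scored as decreased luciferase luminescence.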
# AMA1-RON2 inh – disrupts binding of P. falciparum AMA1 to RON2. AlphaScreen AMA1-biotinylated RON2 peptide binding. hit rate 0.2% among 360,000. Potency, µM (doses to about 58.2 µM), without a hit: top-dose activity change, negative = inhibition, hits mostly inhibitors;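 further: potency means the concentration at half of the fitted maximal effect; 0% = vehicle wells and -100% = peptide control; nearly all actives have a fitted effect of over 45% in size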
#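 AMA1 (3D7) with his tag at 25 nM final met compounds first, then biotinylated RON2 peptide at 25 nM; detection used donor plus acceptor beads, 10 µg/mL apiece, read by AlphaScreen after 30 min at room temperature.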
# * = called active by the depositor; i = inactive; ? = inconclusive; . = no result shown; + = active, no number. Unless noted, the call rests on the fitted dose curve; in most records, active means well fitted curve in the direction sought with a large enough effect; inconclusive means small, poorly fitted or top-dose-only effect, or another doubt; inactive means no such curve, though single readings can be large; an effect the other way counts as inactive or inconclusive.
SMILES,HCV inh,Cycloheximide cs,Shiga toxin inh,Pf growth 48h,Pf growth 96h,AMA1-RON2 inh
COc1ccc(/C=N/Nc2ccc(C(=O)O)cc2)cc1Br,15%,9,0,i,?,-12%
CCC1CCCCN1CCNC(=O)CCS(=O)(=O)c1ccc(Br)cc1 (stereo not given),-5%,1,-5,?,3.3µM*,-2%
Cc1cccc(N(CC(=O)NCc2ccco2)S(=O)(=O)c2ccccc2)c1,.,.,.,.,.,-2%
Cc1cccc2nc(CSCc3ccco3)cn12,13%,31*,82*,64%,i,-10%
Cc1sc2ncnc(NCC3COc4ccccc4O3)c2c1C (stereo not given),?,-2,-1,11%,?,-1%
Cn1cccc1C1CCCN1CC(=O)Nc1ccc(F)c(F)c1F (stereo not given),-13%,.,.,.,.,6%
Cc1cc(F)ccc1-c1cc(C(=O)NCc2cccs2)[nH]n1,.,.,.,.,.,0%
COC(=O)Cn1c(=NC(=O)c2nc3ccccc3s2)sc2cc(S(C)(=O)=O)ccc21,4%,17*,15,45%,87%,.
CS(=O)(=O)c1sc(C(=O)NC(=O)Nc2cccc(C(F)(F)F)c2)c2c1C=CCC2,5%,-2,-4,2.3µM*,14%,10%
Cc1cc(=O)[nH]c2sc(C(=O)N3c4ccccc4CC3C)c(N)c12 (stereo not given),-18%,.,.,.,.,-11%
COc1ccc(OCC(=O)Nc2ccc3nc(C)sc3c2)cc1,-21%,-3,-11,-10%,0%,3%
CC(=O)c1ccc(OC(=O)c2cc3ccccc3oc2=O)cc1,.,-2,24,-4%,103%,.
Cc1ccc(S(=O)(=O)Nc2ccc3nc(-c4cccn4C)[nH]c3c2)cc1,11µM*,24*,37*,?,.,-24%
O=C(O)c1cccc(N/N=C/c2cccc3ccccc23)c1,7%,74*,165*,167%,327%,-6%
CN(C)CC/C=C1\c2ccccc2COc2ccc(CC(=O)O)cc21,.,.,.,1%,6%,.
COc1ccc(-c2nc(C)ncc2N=Nc2ccccc2)cc1,32µM*,20*,23,9.3µM*,3.7µM*,?
Cc1cc(-c2nnc(CCC(=O)NCc3ccc(OC(F)(F)F)cc3)o2)no1,7%,16*,29,1%,-2%,0%
CCOC(=O)c1c(C)c(C(=O)NCCOC)c(C)n1CC,21%,6,-9,6%,90%,0%
CCc1cc(C(=O)N2CCN(S(=O)(=O)c3cc(C)ccc3C)CC2)sc1C,?,.,.,13µM*,?,-8%
O=C(CC1CCS(=O)(=O)C1)NC1CCCCC1 (stereo not given),17%,-2,-6,0%,11%,30%
COc1ccc(CC(=O)Nc2ccc(-c3noc(-c4cc(OC)c(OC)c(OC)c4)n3)cc2)cc1,-24%,1,10,-15%,-19%,7%
Cn1c2ccccc2c2c(C(=O)NCC3CCCO3)cn(C3CCCC3)c(=O)c21 (stereo not given),?,-1,-4,?,4.1µM*,-2%
O=C1CC(N2CCc3ccccc32)C(=O)N1c1ccccc1 (stereo not given),-8%,33,73*,8%,22%,-15%
Cc1c(NC(=S)NC(=O)c2cccc(Br)c2)c(=O)n(-c2ccccc2)n1C,1%,-1,-6,21%,?,10%
N#C/C(=C\c1ccc(-c2ccc(C(=O)O)cc2)o1)c1nc2ccccc2[nH]1,5%,8,-7,?,21%,11%
SMILES,HCV inh,Cycloheximide cs,Shiga toxin inh,Pf growth 48h,Pf growth 96h,AMA1-RON2 inh
CCCSC1=C(C#N)C(c2ccc(OC)cc2)C2=C(CC(C)(C)CC2=O)N1 (stereo not given),?,-4,-4,?,?,7%
CCN(CC)S(=O)(=O)c1ccc(NC(=O)c2ccc(OCC3CCCO3)cc2)cc1 (stereo not given),6.3µM*,.,.,9.3µM*,9.3µM*,6%
CN1CCN(c2nc(-c3ccc(Cl)cc3Cl)nc3ccccc23)CC1,?,1,-7,?,?,-18%
C=CCn1c(C)cc(C(=O)Cn2nc(C(=O)O)c3ccccc3c2=O)c1C,-18%,32*,56*,141%,116%,-9%
C=C(C)CNC(=S)Nc1nc2c(cc1C(=O)OCC)CCCC2,-14%,13,+,161%,164%,79%
C1CCc2c(nnc3c2-c2nonc2CC3)C1,15%,-1,21,9%,2.1µM*,8%

# Screening data: PubChem BioAssay, National Center for Advancing Translational Sciences (NCATS)
